In PubChem BioAssay AID1946 (Johns Hopkins Ion Channel Center, 2009):
In all, about 2,400 compounds went through this assay and about 180 (7.5%) were called active. Only a selection was taken, and actives are over-represented in it overall. Unmarked numbers belong to inactive results.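 The calls were made as follows: active = readout below zero, meaning a drop past 3 SD under the dofetilide-free negative control mean; inactive = the rest.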

Target: Potassium voltage-gated channel subfamily KQT member 2 (Rattus norvegicus) (UniProt O88943)
Sequence (O88943 whole entry, looked up): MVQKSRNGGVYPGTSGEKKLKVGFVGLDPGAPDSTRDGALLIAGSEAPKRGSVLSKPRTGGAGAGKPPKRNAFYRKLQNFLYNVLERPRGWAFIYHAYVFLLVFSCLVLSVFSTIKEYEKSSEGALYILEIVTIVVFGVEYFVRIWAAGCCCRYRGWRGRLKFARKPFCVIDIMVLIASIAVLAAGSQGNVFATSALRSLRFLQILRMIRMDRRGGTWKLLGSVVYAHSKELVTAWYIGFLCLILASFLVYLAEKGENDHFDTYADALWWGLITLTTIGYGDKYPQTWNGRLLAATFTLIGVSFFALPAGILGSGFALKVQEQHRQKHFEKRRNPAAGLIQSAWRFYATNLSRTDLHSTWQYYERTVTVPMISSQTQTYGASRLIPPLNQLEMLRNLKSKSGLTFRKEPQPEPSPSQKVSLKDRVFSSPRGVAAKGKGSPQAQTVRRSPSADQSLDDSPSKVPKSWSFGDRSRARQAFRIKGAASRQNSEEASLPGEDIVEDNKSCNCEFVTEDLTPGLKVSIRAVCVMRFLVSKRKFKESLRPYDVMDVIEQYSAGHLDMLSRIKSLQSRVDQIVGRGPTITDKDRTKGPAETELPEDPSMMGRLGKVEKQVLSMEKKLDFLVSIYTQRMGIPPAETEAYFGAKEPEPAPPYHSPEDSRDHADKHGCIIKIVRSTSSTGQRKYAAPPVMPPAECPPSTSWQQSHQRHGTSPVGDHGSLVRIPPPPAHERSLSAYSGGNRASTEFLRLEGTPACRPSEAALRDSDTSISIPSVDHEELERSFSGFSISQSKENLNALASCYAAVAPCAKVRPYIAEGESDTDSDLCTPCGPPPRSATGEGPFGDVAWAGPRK
Assay: KCNQ2 blockade in CHO cells – cell-based, FluxOR thallium flux, counter-screen for hERG block protector project, confirmation (AID 1946)
Settings: FluxOR thallium flux fluorescence, at 10 µM, stronger effect = lower value, zero marks the 3-SD hit cutoff

Row | Structure (SMILES) | activity change vs negative control
1 | O=C(NC(=S)Nc1ccccc1N1CCCC1)c1ccco1 | 39%
2 | O=C(O)COc1ccc(NC(=O)c2ccc3c(c2)C(=O)N(C2CCCCC2)C3=O)cc1 | 21.1%
3 | CCOc1ccc(C(=O)N(CN2CCCC2=O)c2ccc(C)cc2)cc1 | 44.8%
4 | Fc1ccc(NC(=S)Nc2nccs2)cc1 | 16.4%
5 | CCOC(=O)NC(=S)Nc1ccc(C(C)(C)C)cc1 | 30.4%
6 | CC(=O)Nc1ccccc1C(=O)C(=O)Nc1ccccc1 | -2% (active)
7 | Cc1ccc(Cn2nnc3c(=O)n(CC(=O)N4CCCc5ccccc54)cnc32)cc1 | 13%
8 | CCOc1ccc(-c2c(=O)n(O)c3ccccc3[n+]2[O-])cc1 | 83.3%
9 | Cc1cc(-c2nnc(SCC(=O)Nc3ccc(C(F)(F)F)cc3)n2C)no1 | 8.3%
10 | COc1ccc(CCNC(=O)c2ccc3c(c2)OCO3)cc1 | 5%
11 | C=CCn1c(SCC(N)=O)nc2scc(-c3ccc(C)o3)c2c1=O | 33%
12 | COc1cc(/C=C2/OC(=O)c3cc([N+](=O)[O-])ccc32)cc(OC)c1OC | -0.9% (active)
13 | CSc1nc(C)c2c(n1)N(c1ccc(C(C)C)cc1)CC2 | -2.7% (active)
14 | O=C1c2ccccc2NC(c2ccc(Br)s2)N1O (stereo unspecified) | 92.4%
15 | Cc1ccc(S(=O)(=O)N(C)C)cc1NC(=S)NC(C)CCCC(C)C (stereo unspecified) | -2.5% (active)
16 | COc1ccc(-n2nc(C)cc2Nc2ccccc2C(=O)O)cc1 | 43.7%
17 | O=C(NC(=S)NCCc1ccc(Cl)cc1)c1ccco1 | 23.7%
18 | O=C(O)Cn1cc(CN2CCOCC2)c2ccccc21 | 2.7%
19 | O=C(Nc1nc2c(F)cc(F)cc2s1)C1COc2ccccc2O1 (stereo unspecified) | 3.8%
20 | Cc1cccc(N2CCN(C(=O)CNC(=O)c3cccc([N+](=O)[O-])c3)CC2)c1C | 1.9%
21 | C=CCn1c(=S)[nH]c2cc(-c3ccccc3)sc2c1=O | 17.5%
22 | Cc1ccc(C(=O)N/N=C(/CC(=O)c2cccs2)C(F)(F)F)cc1 | 28.2%
23 | CCC(C)c1ccccc1NC(=S)NC(=O)c1ccco1 (stereo unspecified) | 82%
24 | O=C(CN1CCCCCCC1)Nc1cccc(Cl)c1Cl | -6.4% (active)
25 | O=C(c1csc(Nc2ccccc2Cl)n1)N1CCCC1 | 0%
26 | O=C(NNC(=S)NC(=O)c1sc2ccccc2c1Cl)c1ccc(Cl)cc1 | 32.9%
